For 15 molecules, composite z-score and z-score results are on record in PubChem BioAssay.

The source made the active and inactive calls. Unless noted, no rule for the calls is given here.

Assay [1] has as its system Wnt5a (protein binding on small-molecule microarray). Briefly: small molecules binding Wnt5a protein – biophysical, small-molecule microarray, 635/667 nm fluorescence, primary screen (AID 1142).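 Also: fluorescence read at 667 nm with signal to noise per printed feature.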 The following applies: 635 nm fluorescence, higher = more signal.
Assay [2] is described as follows: ATP-based viability of Huh7 replicon cells – cell-based, CellTiter-Glo luminescence, basal, 48 h, cytotoxicity control for HCV replication inhibitor project, primary screen (AID 1143).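 Also: Huh7 hepatoma cells carrying a hepatitis C replication reporter with no stimulus; test concentration not given here.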 The following applies: higher = more signal, called active from +8 up or from −8 down.
Assay [3] is described as follows: Pseudomonas biofilm growth suppression – PAO1 strain, BacTiter-Glo luminescence, LB-PBS, primary screen (AID 1144). Conditions: P. aeruginosa PAO1 biofilm, 12 h, higher = more signal.
Assay [4] can be described thus: basal CRE-LacZ reporter activity in PC12 – cell-based, unstimulated, primary screen (AID 1145). The following applies: no forskolin, luminescence, 4.5 h, higher = more signal, called active from +8 up or from −8 down.
A short description of assay [5]: forskolin-driven CRE-LacZ activity in PC12 – cell-based, CRE-LacZ reporter, forskolin-stimulated, primary screen (AID 1146).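 Also: PC12 cells with 6xCRE LacZ reporter stimulated by forskolin 10 µM; beta-galactosidase reporter signal reflecting CREB driven transcription.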 Conditions: luminescence, 4.5 h, higher = more signal, called active from +8 up or from −8 down.
The target of assay [6] is Streptavidin (Streptomyces avidinii) (UniProt P22629). Briefly: compounds binding control protein streptavidin – biophysical, small-molecule microarray, 635/667 nm fluorescence, artefact control for SMM compound annotation, primary screen (AID 1147).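 Also: signal reflects streptavidin binding to arrayed compounds as a control protein.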 Conditions: higher = more signal.
The nature of assay [7]: probe aInhba binding on compound microarray – biochemical, small-molecule microarray, 635/667 nm fluorescence, primary screen (AID 1148).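 Also: score merges 667nm spot fluorescence with signal-to-noise for antibody binding to printed compounds.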 Conditions: higher = more signal.
Assay [8] has as its target Torsin-1A (Homo sapiens) (UniProt O14656). Briefly: TOR1A wild-type binding on microarray – cell lysate, small-molecule microarray, lysate, 635/667 nm, primary screen (AID 1149). The following applies: COS7 hTOR1A-WT lysate, 635 nm fluorescence, higher = more signal.
For assay [9] the target is unchanged. Briefly: torsin A mutant lysate binding on microarrays – cell lysate, small-molecule microarray, COS7 lysate, 635/667 nm fluorescence, primary screen (AID 1150).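 Also: score pools 667 nm emission and signal to noise measuring lysate protein binding.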 Conditions: COS7 hTOR1A mutant lysate, 635 nm fluorescence, higher = more signal.
Assay [10] relates to Sonic hedgehog protein (Shh). The assay can be described thus: Sonic hedgehog microarray binding compounds – biochemical, small-molecule microarray, 635/667 nm fluorescence, primary screen (AID 1151).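 Also: Shh protein binding to compounds spotted on small-molecule microarray slides; score combines spot fluorescence intensity with signal-to-noise across triplicate slides.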 Conditions: 635 nm fluorescence, higher = more signal.

Chain of Streptavidin (Streptomyces avidinii) (P22629 whole entry, looked up): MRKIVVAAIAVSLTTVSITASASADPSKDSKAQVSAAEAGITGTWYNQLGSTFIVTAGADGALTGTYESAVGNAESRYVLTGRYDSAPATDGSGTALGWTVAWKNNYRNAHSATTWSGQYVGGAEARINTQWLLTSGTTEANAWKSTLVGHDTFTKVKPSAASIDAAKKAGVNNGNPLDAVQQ
Chain of Torsin-1A (Homo sapiens) (O14656 whole entry, looked up): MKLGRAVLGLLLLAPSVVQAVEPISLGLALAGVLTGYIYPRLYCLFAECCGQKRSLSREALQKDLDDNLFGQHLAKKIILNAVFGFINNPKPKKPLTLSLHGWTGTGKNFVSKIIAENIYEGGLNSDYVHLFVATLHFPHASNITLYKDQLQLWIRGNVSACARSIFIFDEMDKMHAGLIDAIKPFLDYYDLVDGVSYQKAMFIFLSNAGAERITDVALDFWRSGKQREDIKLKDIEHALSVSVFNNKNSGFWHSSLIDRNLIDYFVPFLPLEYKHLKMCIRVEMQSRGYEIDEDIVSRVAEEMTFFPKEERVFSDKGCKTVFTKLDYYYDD

Regarding `CN(C)CCCNC(=O)[C@@]1(Cc2ccccc2I)c2ccccc2C(=O)N(Cc2ccccc2C(F)(F)F)[C@H]1c1ccc(CO)cc1`, the composite z-score is -0.753 in assay [1]; 0.154 in assay [6]; -0.162 in assay [7]; -1.08 in the assay with Torsin-1A (Homo sapiens) [8]; 0.135 with Torsin-1A (Homo sapiens) [9]; -0.678 in [10]. The z-score in assay [2] was -5.77 (inactive); in [3] it was -0.233 (inactive); in [4] it was 0.351 (inactive); in [5], -0.742 (inactive).
`O=c1cccc(C=Cc2ccccc2)o1`: the composite z-score in [1] is -0.276; in [6], -0.532; in [7] it was 0.144; with Torsin-1A (Homo sapiens) [8], -0.994; with Torsin-1A (Homo sapiens) [9], -0.711; in assay [10] it was -0.604. For the same molecule, the z-score in assay [2] was -0.273 (inactive); in assay [3], -0.544 (inactive); in [4], -0.676 (inactive); in [5] it was 0.801 (inactive).
For `C=CC(COC(C)=O)NS(=O)(=O)c1ccc(Br)cc1` (stereo not given), the composite z-score in assay [1] is 0.136; in assay [6], 0.923; in assay [7], -0.105; in the assay with Torsin-1A (Homo sapiens) [8], 0.211; with Torsin-1A (Homo sapiens) [9] it was 0.385; in [10], 0.948. The z-score in assay [2] is 0.0481 (inactive); in assay [3], 0.465 (inactive); in assay [4] it was 2.39 (inactive); in [5], 1.33 (inactive).
Take `CCOC(=O)[C@H]1C[C@H]2O[C@@]23C[C@H]1C(=O)N1CCCC1[C@@H]3O[Si](C)(C)C(C)(C)C` (stereo not given in full): the composite z-score in [1] is -0.489; in assay [6], -0.266; in [7], -0.245; in the assay with Torsin-1A (Homo sapiens) [8], -0.235; in the assay with Torsin-1A (Homo sapiens) [9] it was -0.178; in assay [10], 1.1. In addition, the z-score is -2.14 (inactive) in assay [2], 0.209 (inactive) in assay [3], -1.59 (inactive) in assay [4] and -0.852 (inactive) in assay [5].
Take `CCCCCN1CC=CC23O[C@@H]4C=CCOC(=O)[C@@H]4[C@H]2C(=O)N(CCCO)[C@@H]3C1=O` (stereo not given in full): the composite z-score in assay [1] was -0.465; in assay [6] it was -0.866; in assay [7], -0.208; with Torsin-1A (Homo sapiens) [8], 2.03; with Torsin-1A (Homo sapiens) [9] it was 2.31; in assay [10], 1.25. In addition, the z-score was -2.93 (inactive) in [2], -1.87 (inactive) in assay [3], -1.85 (inactive) in assay [4] and -0.771 (inactive) in assay [5].
For the molecule `CCCCC(CC)C(O)C1C=CC2C(=O)N(c3ccccc3)C(=O)C2N1Nc1ccccc1` (stereo not given), the composite z-score in [1] was 0.0653; in assay [6], 0.948; in assay [7], 0.103; with Torsin-1A (Homo sapiens) [8], -0.311; with Torsin-1A (Homo sapiens) [9], 0.178; in assay [10], -0.751. Further, the z-score was -2.93 (inactive) in assay [2], -0.569 (inactive) in [3], 0.253 (inactive) in assay [4] and 0.011 (inactive) in assay [5].
On to `O=C1OCCC=C[C@H]2OC34C=CCN(Cc5ccccc5)C(=O)[C@H]3N(CCCCCO)C(=O)[C@@H]4C12` (stereo not given in full), for which the composite z-score is -0.733 in assay [1]; -0.636 in assay [6]; -0.128 in assay [7]; 2.82 in the assay with Torsin-1A (Homo sapiens) [8]; 2.07 with Torsin-1A (Homo sapiens) [9]; -0.211 in [10]. In addition, the z-score in assay [2] is 0.409 (inactive); in assay [3], -1.86 (inactive); in [4], -0.216 (inactive); in [5], -0.732 (inactive).
For the molecule `CN1C(=O)C2C=CC(C(O)c3ccccn3)N(Nc3ccccc3)C2C1=O` (stereo not given), the composite z-score in assay [1] is -0.0522; in assay [6] it was 0.324; in assay [7], -0.0069; with Torsin-1A (Homo sapiens) [8], 0.884; with Torsin-1A (Homo sapiens) [9], -0.179; in assay [10], 0.207. Moreover, the z-score in assay [2] was 0.901 (inactive); in assay [3], -0.652 (inactive); in [4], 0.0467 (inactive); in assay [5], 0.4 (inactive).
Consider `CC(C)(C)N1CC=CC23O[C@@H]4C=CCOC(=O)[C@@H]4[C@H]2C(=O)N(CCCCCO)[C@@H]3C1=O` (stereo not given in full), for which the composite z-score is -0.248 in [1]; -1.41 in assay [6]; -0.421 in assay [7]; -0.803 in the assay with Torsin-1A (Homo sapiens) [8]; -1.05 in the assay with Torsin-1A (Homo sapiens) [9]; -0.15 in assay [10]. Further, the z-score in assay [2] is 0.228 (inactive); in assay [3], 0.123 (inactive); in [4] it was -0.631 (inactive); in assay [5] it was 0.687 (inactive).
Turning to `CCOc1cc(C(O)C2C=CC3C(=O)N(c4ccccc4)C(=O)C3N2Nc2ccc([N+](=O)[O-])cc2)ccc1O` (stereo not given), the composite z-score is -0.0182 in assay [1]; 0.439 in assay [6]; -0.101 in [7]; -0.431 in the assay with Torsin-1A (Homo sapiens) [8]; 0.196 in the assay with Torsin-1A (Homo sapiens) [9]; -0.231 in assay [10]. Also, the z-score in [2] is -1.04 (inactive); in assay [3], -0.222 (inactive); in assay [4], 2.28 (inactive); in [5], 0.507 (inactive).
Take `O=c1cccc(CCc2ccccc2)o1`: the composite z-score is -0.187 in assay [1]; -0.0374 in assay [6]; 0.0357 in assay [7]; -0.221 with Torsin-1A (Homo sapiens) [8]; -0.15 in the assay with Torsin-1A (Homo sapiens) [9]; 0.943 in assay [10]. For the same molecule, the z-score was -0.908 (inactive) in assay [2], 0.624 (inactive) in [3], 1.08 (inactive) in assay [4] and 1.03 (inactive) in assay [5].
As to `COCCOC(=O)N1C(=O)[C@@]2(c3ccccc31)[C@H](C(=O)Nc1nc3ccccc3s1)[C@H]1C(=O)O[C@H](c3ccccc3)[C@H](c3ccccc3)N1[C@@H]2c1ccc(OCCO)cc1`, the composite z-score in [1] was found to be 0.931; in assay [6], 0.82; in assay [7] it was 0.038; with Torsin-1A (Homo sapiens) [8], 0.488; with Torsin-1A (Homo sapiens) [9] it was 1.25; in assay [10], 1.12. Also, the z-score in assay [2] is -2.34 (inactive); in [3], -0.706 (inactive); in assay [4] it was -0.878 (inactive); in assay [5], -0.523 (inactive).
Turning to `N#Cc1ccc(NN2C(C(O)c3ccc([N+](=O)[O-])cc3)C=CC3C(=O)N(c4ccccc4)C(=O)C32)cc1` (stereo not given), the composite z-score in assay [1] is 0.72; in assay [6], 0.323; in assay [7], 0.137; with Torsin-1A (Homo sapiens) [8], -0.169; in the assay with Torsin-1A (Homo sapiens) [9] it was 0.303; in assay [10] it was -0.261. For the same molecule, the z-score in assay [2] was 0.845 (inactive); in [3] it was -0.245 (inactive); in assay [4], -0.525 (inactive); in assay [5], 0.516 (inactive).
As for `O=C1C[C@@](C(=O)NC2CC2)(c2ccc([N+](=O)[O-])cc2)[C@@H](c2ccc(CO)cc2)N1CC12CC3CC(CC(C3)C1)C2`, the composite z-score was 0.382 in [1]; 0.465 in assay [6]; -0.0736 in assay [7]; 0.477 with Torsin-1A (Homo sapiens) [8]; -0.176 in the assay with Torsin-1A (Homo sapiens) [9]; 0.777 in assay [10]. For the same molecule, the z-score in [2] was -4.42 (inactive); in assay [3], -0.752 (inactive); in [4], -0.529 (inactive); in [5] it was -1.12 (inactive).
Consider `Cc1ccc([C@H]2C(C(=O)O)=C[C@@H](C)N2S(=O)(=O)c2ccc(C)cc2)cc1`, for which the composite z-score is -0.144 in assay [1]; 0.642 in assay [6]; -0.0509 in assay [7]; -0.948 with Torsin-1A (Homo sapiens) [8]; -0.465 with Torsin-1A (Homo sapiens) [9]; -0.945 in assay [10]. Further, the z-score is -0.501 (inactive) in assay [2], 0.759 (inactive) in assay [3], -0.126 (inactive) in assay [4] and 1.32 (inactive) in [5].
